Shown are actives, neighbours in structure and some others; about 6.9% of the full set was active somewhere.
JMJD2A Tudor inh: JMJD2A Tudor domain (human) inhibition | O75164 | AlphaScreen JMJD2A-Tudor / H3K4me3 peptide binding | Potency, µM (series often up to 114 µM), for inactives: at the top dose activity change, negative = inhibition, most hits filed as inhibitors | 4.4% of 390,000 active; note: % is set by controls: 0 for no effect and ±100 for the full control effect; nearly all actives have a fitted effect of over 50% in size
L3MBTL1 inh: L3MBTL1 (human) inhibition; 0.66% of 230,000 active; Q9Y468; Potency, µM (top dose mostly 57.1 µM), inactives show at the top dose activity, negative = inhibition, most hits filed as inhibitors; AlphaScreen L3MBTL1–H3K9me1 peptide binding; AID 485360; note: % is set by controls: 0 for no effect and ±100 for the full control effect; nearly all actives have a fitted effect of over 60% in size
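L3MBTL1 (50 nM) pre-complexed 30 min with biotinylated H3(1-15)K9me1 peptide (75 nM), then compounds added for 30 min at room temperature; AlphaScreen streptavidin donor/nickel chelate acceptor beads (10 ug/mL final) read after 30 min dark incubation.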
BAZ2B block: inhibitors of human BAZ2B bromodomain; AlphaScreen BAZ2B-H3K14Ac peptide displacement; Potency, µM (titrated, usually from 114 µM), without a hit: top-dose activity change, negative = inhibition, actives largely listed as inhibitors; 4.4% of 360,000 active; AID 504333; note: % is set by controls: 0 for no effect and ±100 for the full control effect; nearly all actives have a fitted effect of over 60% in size
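AlphaScreen displacement of biotin-H3(5-23)K14Ac peptide (50 nM final) from BAZ2B (50 nM final) in PBS pH 7.4, 0.01% Tween-20; complex preformed 30 min RT, then compounds (top 110 uM) 30 min RT, beads 20 min dark.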
VDR inhibitor: vitamin D3 receptor (human) inhibition; P11473; VDR-SRC2-3 peptide fluorescence polarization, 2 h; Potency, µM, without a hit: max response, negative = inhibition, hits mostly inhibitors; 0.93% of 400,000 active; note: % is set by controls: 0 for no effect and ±100 for the full control effect
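VDR–SRC2-3 interaction, FP format. Cmpds 23 nl via pintool, brief spin, 2 h ambient incubation.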
HP1b binding inh: inhibitors of HP1-beta chromodomain binding to methylated histone tails; AlphaScreen HP1-beta / biotin-H3K9me3 peptide binding; Potency, µM (doses to about 114 µM), for inactives: top-dose activity change, negative = inhibition, usual class: inhibitors; 0.56% of 390,000 active; AID 540317; note: nearly all actives have a fitted effect of over 70% in size
Target sequence (P83916 whole entry, looked up): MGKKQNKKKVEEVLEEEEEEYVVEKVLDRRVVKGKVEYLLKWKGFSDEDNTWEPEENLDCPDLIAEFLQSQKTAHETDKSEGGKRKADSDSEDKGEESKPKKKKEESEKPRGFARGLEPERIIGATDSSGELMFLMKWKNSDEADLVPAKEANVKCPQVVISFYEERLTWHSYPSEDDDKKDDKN
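AlphaScreen: HP1-beta (50 nM) preformed 30 min with biotin-H3(1-18)K9me3 peptide (50 nM) in PBS pH 7.4, 0.01% Tween-20. Compound added for 30 min at RT, then streptavidin donor/nickel chelate acceptor beads (10 ug/mL) for 30 min.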
PLK1 PBD block: blocks phosphopeptide binding to human PLK1 polo-box domain | Plk1 PBD binding of FITC phosphopeptide, fluorescence polarization | 2.8% of 360,000 active | P53350 | Potency, µM, for inactives: max response, negative = inhibition, actives largely listed as inhibitors; note: series mostly up to about 57 µM; % is set by controls: 0 for no effect and ±100 for the full control effect; nearly all actives have a fitted effect of over 65% in size
Target sequence (P53350 whole entry, looked up, the tested form may be a part): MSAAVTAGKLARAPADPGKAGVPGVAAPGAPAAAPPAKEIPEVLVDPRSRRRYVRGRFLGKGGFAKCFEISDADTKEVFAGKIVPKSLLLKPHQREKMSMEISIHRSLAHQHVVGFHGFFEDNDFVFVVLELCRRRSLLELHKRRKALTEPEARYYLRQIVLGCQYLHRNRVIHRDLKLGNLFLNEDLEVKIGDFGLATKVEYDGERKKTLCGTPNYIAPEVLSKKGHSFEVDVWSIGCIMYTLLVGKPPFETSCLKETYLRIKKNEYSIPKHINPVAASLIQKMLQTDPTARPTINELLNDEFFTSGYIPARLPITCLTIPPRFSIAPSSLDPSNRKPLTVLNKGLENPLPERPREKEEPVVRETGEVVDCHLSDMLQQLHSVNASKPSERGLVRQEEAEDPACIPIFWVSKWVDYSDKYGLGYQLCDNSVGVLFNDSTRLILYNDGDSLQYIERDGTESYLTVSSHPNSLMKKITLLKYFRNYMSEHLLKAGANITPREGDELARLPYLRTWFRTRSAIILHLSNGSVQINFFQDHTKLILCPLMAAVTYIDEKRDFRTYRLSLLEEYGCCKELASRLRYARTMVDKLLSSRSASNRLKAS
Active calls of the source: *; u = inconclusive; x = not tested or not shown; [ ] = dose if it differs, or a comment. Calls come from the whole dose curve; as a rule, active = well fitted curve in the direction sought with a large enough effect; inconclusive = small, poorly fitted or top-dose-only effect, or another doubt; inactive = no such curve, though single readings can be large; an effect the other way counts as inactive or inconclusive. Potency is the fitted concentration of half-maximal effect.

SMILES | JMJD2A Tudor inh | L3MBTL1 inh | BAZ2B block | VDR inhibitor | HP1b binding inh | PLK1 PBD block
COc1ccccc1C(=O)Nc1ccc2nc(SCC(=O)N3CCCC3)sc2c1 | -14.2% | x | 3.8% | 16.0% | 28.5% | x
CCn1c(=O)n(CC)c2cc(N3CCCC3)c(NC(=O)c3cc(Cl)ccc3OC)cc21 | 50.1µM* | x | 25.1µM* | -1.6% | u | -9.5%
CC(C)C[C@@H](CN)NC(=O)c1nc[nH]c1C(=O)N[C@@H](C)C(=O)CNC[C@H](CC(C)C)NC(=O)c1nc[nH]c1C(=O)N[C@@H](CC(=O)O)C(=O)O | 79.4µM* | x | x | -22.4% | 87.7% | -16.0%
C=CCNc1nc(C)c(C(C)=O)cc1C#N | 0.7% | x | 50.1µM* | -16.5% | 47.2% | -9.2%
CC1CCCN(C(=O)c2ccc3c(c2NCCO)C(=O)c2ccccc2C3=O)C1 (stereo not drawn) | 44.7µM* | x | 39.8µM* | -12.9% | 50.1µM* | -7.6%
Cc1c(Cl)cccc1NC(=O)CC(c1cccs1)N1Cc2ccccc2C1=O (stereo not drawn) | -0.3% | x | -17.8% | 3.1% | 46.3% | x
Cc1cc(-c2ccc(Cl)cc2Cl)c(C#N)c(=O)[nH]1 | -23.5%[11.4 µM] | x | 0.5% | u | 6.1% | 16.8µM*
S=c1[nH]nc(-c2ccco2)n1-c1ccccc1Cl | 5.01µM* | -6.8% | -20.7% | -11.8% | 14.3% | -13.1%
Cc1ccc2occ(/C=N/NC(=O)c3ccc(Cl)cc3)c(=O)c2c1 | u | x | -16.7% | -10.6% | 24.3% | -6.2%
COc1ccc(Br)cc1CN1CCC(N2CCCC2)CC1 | u | -9.1% | 31.6µM* | -18.5% | u | 4.0%
COc1ccccc1N=c1scc(-c2ccc3c(c2)NC(=O)CO3)n1CC1CCCO1 (stereo not drawn) | u | x | 44.7µM* | 13.4% | u | -4.5%
COc1cccc(C(=O)NC(=S)Nc2ccc(N(C)C)cc2)c1 | 25.1µM* | u | 10µM* | -10.2% | u | -7.5%
O=C(Nc1cccc(Cl)c1Cl)c1ccc2c(c1)N(Cc1cccc(Cl)c1)C(=O)c1ccccc1S2=O (stereo not drawn) | -5.1% | x | 2.5% | -1.4% | 26.4% | x
Oc1ccccc1OCc1nc2ccccc2s1 | -6.0% | x | -3.8% | -1.3% | 17.4% | u
Nc1ccc2nc(C3CCCCC3)[nH]c2c1 | -17.4% | -23.9% | 56.2µM* | -7.8% | 12.7% | -0.1%
CCOc1ccc2[nH]c3nc(SCC(=O)NCC4CCCO4)nnc3c2c1 (stereo not drawn) | -23.5% | x | -2.5% | 9.8% | 0.5% | -6.5%
CC(=O)c1cc(-c2ccc(F)cc2)n(CCC(=O)NC(C)(C)C)c1C | -27.6% | 6.5% | 50.1µM* | -2.7% | 4.5% | -2.9%
O=C(Nc1ccc2c(c1)CCCN2C(=O)c1cccs1)c1cccc(C(F)(F)F)c1 | -16.6% | x | -22.8% | 0.0% | 13.0% | x
COc1ccc(/C=C2\Oc3cc(OCC(=O)N4CCC[C@H]4CO)ccc3C2=O)c(OC)c1 | -17.0% | 10.5% | -10.8% | 7.0% | 21.6% | 9.2%
COc1ccc(CCNC(=O)C2CC(O)CN2S(=O)(=O)c2ccc(Cl)cc2)cc1OC (stereo not drawn) | -6.2% | -2.9% | x | -8.7% | 21.7% | -14.7%
COc1cc(/C=C/c2[nH]c(=O)[nH]c(=O)c2[N+](=O)[O-])ccc1OCCC(C)C | -11.3%[11.4 µM] | x | u | -14.6% | -16.7% | -10.0%
Cc1cccc(N2CCN(C(c3ccc(F)cc3)c3nnc(-c4ccccc4)o3)CC2)c1C (stereo not drawn) | u | x | 50.1µM* | 7.4% | 4.5% | x
Cc1ccc(NC(=O)C(=O)NCC(c2cccnc2)N2CCN(Cc3ccccc3)CC2)cc1C (stereo not drawn) | -13.2% | x | -1.3% | 9.3% | 17.8% | x
CC1=C(/C=C/C(=O)O)C(C)(C)CCC1 | -21.6% | x | -29.7% | -19.5% | -2.1% | -7.8%
CCc1cc(C(=O)N2CCCC(Nc3ccc(F)c(F)c3)C2)n(C)n1 (stereo not drawn) | 0.7% | x | 1.1% | -6.6% | 36.6% | -3.6%
SMILES | JMJD2A Tudor inh | L3MBTL1 inh | BAZ2B block | VDR inhibitor | HP1b binding inh | PLK1 PBD block
CN(Cc1ccccc1)C(=O)COC(=O)c1ccc(Br)o1 | -4.8% | 2.4% | x | -9.2% | 9.8% | 9.6%
O=C(c1ccc(CSc2nc3ccncc3n2Cc2ccccc2F)cc1)N1CCCCCC1 | -17.1% | x | -14.7% | -1.1% | 20.6% | x
CC(=O)Nc1ccc(S(=O)(=O)N2CCN(Cc3csc(C)n3)CC2)cc1 | 5.1% | x | -14.3% | -13.7% | 31.0% | -3.8%
O=C(CN1CCSc2ccccc21)N1CCCCC1 | -14.4% | x | -12.2% | 14.2% | 20.3%[57 µM] | x
CCOC(=O)c1cc(-c2ccccc2)nc2c(O)cccc12 | -12.5% | x | x | -5.0% | 8.4% | -7.9%
Cc1cccc(NC(=O)c2sc3nc4c(cc3c2N)CN(C(C)C)CC4)c1 | 50.1µM* | x | u | -12.6% | -19.2% | x
O=C(NCCCl)Nc1cccnc1Cl | -15.3% | 14.9% | -19.0% | -2.8% | -9.0% | -15.3%
C/C=C/c1ccc2c(c1)O[C@H](CN(C)CC1CCOCC1)[C@@H](C)CN([C@H](C)CO)S2(=O)=O | x | x | x | x | x | 0.7%
CC(=O)N1CCn2c3c(c(=O)c4cc(C)ccc42)CCC31 (stereo not drawn) | -16.4% | x | -7.3% | u | 36.3% | -12.5%
COc1cc(CNc2ccccc2SC)ccc1O | 35.5µM* | -1.1% | u | -2.4% | 0.2% | u
CCCSCCCNC(=O)CN1C(=O)CCn2nc(-c3cn(C)c4ccccc34)cc21 | u | x | -27.0% | 22.7% | 10.4%[57 µM] | x
COc1ccc(C(=S)N2CCC(C(N)=O)CC2)cc1Br | -16.8% | -0.5% | -1.4% | -7.3% | -19.6% | 18.9µM*
Nn1c(SCc2cn3ccccc3n2)nnc1-c1ccncc1 | -9.3% | 1.1% | -20.2% | 1.3% | 25.2% | -11.7%
COc1ccc(OC)c(NC(=O)c2nnn(CC(=O)Nc3ccc(C(C)C)cc3)c2N)c1 | -19.7% | x | 5.2%[57.1 µM] | -1.1% | 20.1% | x
COc1ccc(-c2ccc(=O)n(CC(=O)Nc3ccccc3C(F)(F)F)n2)cc1 | -4.8% | x | 4.5% | 6.0% | 12.7% | x
Nc1nc(Sc2ccc(C(F)(F)F)cc2[N+](=O)[O-])n[nH]1 | -9.4% | x | -0.7% | 13.7% | 35.9% | -6.2%
CC(C)c1ccc(CN(Cc2ccco2)c2cnc(S(C)(=O)=O)nc2C(=O)Nc2ccc(F)cc2)cc1 | u | x | -23.5% | 0.1% | 17.4% | x
COc1cc(/C=N/n2c(-c3ccccc3)n[nH]c2=S)ccc1O | 5.01µM* | -12.2% | -2.0% | -17.3% | 3.9% | -6.3%
N#CC1(NC(=O)COc2cc(F)ccc2[N+](=O)[O-])CCCCC1 | 0.0% | -2.1% | 13.2% | -21.1% | 26.2% | -4.3%
CCN(CC)c1ccc(NC(=O)c2cnc3ccccn3c2=O)c(C)c1 | 44.7µM* | x | u | 5.2% | u | -6.4%
CC(C)CCOP(=O)(c1ccc(N(C)C)cc1)C(Nc1ccccc1)c1ccc(N(C)C)cc1 (stereo not drawn) | 44.7µM* | -1.7% | u | -24.1% | -19.4% | -4.4%
COc1ccc(NC(=O)C2(c3cccs3)CCOCC2)cc1 | -14.0%[11.4 µM] | 11.7% | -17.2% | 8.8% | 64.5% | -10.1%

Bioassay records (PubChem BioAssay)
